These results are taken from PubChem BioAssay AID1845 (The Scripps Research Institute Molecular Screening Center, 2009).

SMILES strings stand for the structures. The whole screen tested about 290,000 compounds, of which about 490 (0.17%) were called active. This excerpt belongs to a sample that is enriched for actives. A number with no mark means an inactive call. Rule as the data show it: active = inhibition above about 37%; inactive = the rest.

The assay is described as follows: DNA intercalator displacement agents – biochemical, FID fluorescence, artefact control for HCV NS3 helicase inhibitor project, primary screen (AID 1845).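 Also: 0% = vehicle and 100% = reference compound; higher means more ethidium bromide displaced from hairpin DNA.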 The conditions noted are these: DNA fluorescent intercalator displacement, at 7.9 µM, active compounds read high.
The inhibition is the change of the read-out against control, counted positive when it falls. For `CCc1cc(=O)oc2c(C)c(OCC(=O)N3CC[C@@]4(O)CCCC[C@H]4C3)ccc12`, the inhibition was -29.5%.
The figure for `COc1ccc(N2CCN(CCNC(=O)Nc3cc(Cl)ccc3Cl)CC2)cc1` is 21%; for `CC(CCc1ccc(O)cc1)NCc1ccc(Cl)cc1Cl` (stereo not drawn) it is 12.2%.
The value for `CN(C)CCNC(=O)/C(=C/c1cccc([N+](=O)[O-])c1)NC(=O)c1ccccc1` was 14.4%; that for `Cc1cc([N+](=O)[O-])ccc1NC(=O)c1ccc(NC(=O)C(C)C)cc1` was -1.34%; that for `Cc1cc(C)c2c(Cn3ccnc3)cc(=O)oc2c1` was -1.43%.
`Clc1cc(NC2CCCCC2)ncn1`: the inhibition was -15.2%.
The value for `COc1ccccc1NC(=O)CCC(=O)OC(C)C(=O)c1ccccc1` (stereo not drawn) was -17.2%; that for `COc1cccc(N(CC(=O)NC2CCCC2)C(=O)CCCC(=O)Nc2ccccn2)c1` was -30.3%; that for `O=C(Cc1ccc(Cl)cc1)NC1CCS(=O)(=O)C1` (stereo not drawn) was -2.95%.
`COc1ccc(S(=O)(=O)NNC(=O)Nc2ccc(C)cc2)c(OC)c1`: the inhibition was -10.4%.
The value for `COc1ccc(OC)c(NC(=O)CN(Cc2ccc(Cl)cc2)S(C)(=O)=O)c1` was -26.1%.
The figure for `CCN1CCN(c2ccc(S(=O)(=O)N3CCCCC3)cc2NC(=O)Cc2c(Cl)cccc2Cl)CC1` is 24.2%; for `CC1CN(C(=O)CCC(=O)NCc2cccnc2)c2ccccc2O1` (stereo not drawn) it is -10.2%; for `Cc1cccc(NC(=O)CCN2CC(C)CC(C)C2)c1` (stereo not drawn) it is 6.82%.
With `Cc1ccc(S(=O)(=O)N(C)C)cc1NC(=O)C1Cc2ccccc2CN1C(=O)c1ccco1` (stereo not drawn), the inhibition was -29.3%.
As to `OC(CN=c1sc2ccccc2n1CC(O)COc1ccccc1)COc1ccccc1` (stereo not drawn), the inhibition is -11.1%.
As for `CC(=O)Nc1ccc(NC(=O)COc2ncnc3ccccc23)cc1`, the inhibition was -0.17%.
As to `CCc1ccc(C(CNc2nc(C(F)(F)F)nc3ccccc23)N(C)C)cc1` (stereo not drawn), the inhibition was 39.5% (active).
The figure for `COC(=O)C1(C)NC(c2ccc(F)cc2)C2C(=O)N(c3ccccc3)C(=O)C21` (stereo not drawn) is 0.11%; for `Cc1cc(C)c2nc(SCCC#N)nc(C)c2c1` it is -17%; for `COc1ccc(NC(=O)NNC(=O)COc2cc(C)c(Cl)c(C)c2)c(OC)c1` it is -28%.
In the case of `COc1ccccc1NC(=O)C(C)OC(=O)CC1CCCC1` (stereo not drawn), the inhibition was -26.3%.
The figure for `O=C(CSc1nc2nccnc2c(=O)n1Cc1cccs1)Nc1ccccc1F` is -11.4%.
With `O=S1(=O)N=C(N(CCO)/N=C/c2ccccc2F)c2ccccc21`, the inhibition is -16.3%.
In the case of `CCOc1ccc(NC(=O)C(C)N2C(=O)c3ccccc3C2=O)cc1` (stereo not drawn), the inhibition was -4.96%.
The value for `O=C(CCN1CCCO1)N1CCCC(N2CCN(c3cccc(C(F)(F)F)c3)CC2)C1` (stereo not drawn) was -34.6%; that for `CCN(CC)CCNC(=O)c1sc2ncn(CC(=O)Nc3ccc(C)c(Cl)c3)c(=O)c2c1C` was 37% (active); that for `C/C(=N/OC(=O)c1ccc(Br)cc1)c1ccc(C)cc1` was -5.35%.
For the compound `CC(=N\NC(=O)c1cc(Br)ccc1O)/C(=N/O)C(=O)Nc1ccccc1`, the inhibition was -11.2%.
The figure for `O=C(c1c(F)cccc1F)N1CCN(c2ncc(Br)cn2)CC1` is -20.1%.
The value for `COc1ccc(NC(=O)CSc2nc3ccccc3c(=O)n2C)cc1` was -13.4%; that for `Cc1ccc(C(C(=O)NCC2CCCO2)N(C(=O)c2snc(C(N)=O)c2N)c2ccc(C(C)C)cc2)o1` (stereo not drawn) was -41%.
The value for `C#CCOCCOCCOCCNc1nc(N2CCN(C(=O)C(Cc3ccc(O)cc3)n3cc(C(N)CC(C)C)nn3)CC2)nc(N2CCN(C(=O)C(Cc3ccc(O)cc3)n3cc(C(N)C(C)CC)nn3)CC2)n1` (stereo not drawn) was 46.3% (active); that for `NC(=O)COC(=O)c1ccc2c(c1)C(=O)N(Cc1ccco1)C2=O` was -2.94%.
Take `CCCNC(=O)c1cnc(-c2ccccc2)nc1-c1ccccc1`: the inhibition was -20.5%.
The figure for `O=C(C1CC(=O)N(c2ccc(F)cc2)C1)N1CCN(c2ccccc2)CC1` (stereo not drawn) is -24.8%; for `COc1ccc(-c2noc(CCCC(=O)NC3CCCC3)n2)cc1OC` it is -34.4%.
Turning to `COc1ccc(Br)cc1CN(C)CC(=O)Nc1cc([N+](=O)[O-])ccc1OC`, the inhibition was 0.14%.
For `COc1ccc(OC)c(C(C)NC(=S)Nc2ccc(S(=O)(=O)Nc3ncccn3)cc2)c1` (stereo not drawn), the inhibition is -59.4%.
`O=C(c1ccc[nH]c1=S)N1CCN(S(=O)(=O)c2ccc(Br)cc2Cl)CC1`: the inhibition was -16.3%.
As to `COc1ccc2cc(C(=O)C3CCCN(C(=O)c4sc(C)nc4C)C3)ccc2c1` (stereo not drawn), the inhibition is -47.1%.
The value for `CCN(CC)CCNC(=O)Cn1cnc2sc(C)c(S(=O)(=O)N3CCOCC3)c2c1=O` was 11.1%.
The value for `C#CCOCCOCCOCCNc1nc(N2CCN(C(=O)[C@H](Cc3ccc(O)cc3)n3cc(C(N)CC(C)C)nn3)CC2)nc(N2CCN(C(=O)[C@H](CCC(=O)O)n3cc(C(N)[C@H](C)CC)nn3)CC2)n1` (stereo partly drawn) was 17.7%.
The value for `CCOC(=O)c1c(NC(=O)C2CCN(S(=O)(=O)c3ccc(Cl)cc3)CC2)sc2c1CCCC2` was 43.9% (active); that for `CC(=O)c1sc(N/N=C/c2ccc(C(C)C)cc2)nc1C` was 4.61%; that for `CC(C)[C@@H](NC(=O)OC(C)(C)C)C(=O)NCC1CCC(C(=O)N[C@@H](Cc2ccccc2)C(=O)O)CC1` (stereo partly drawn) was -37.5%.
On to `COc1ccc(CC(=O)Nc2cc(S(=O)(=O)N3CCCCC3)ccc2N2CCN(C)CC2)cc1`, for which the inhibition was 39.2% (active).
The figure for `O=C(NCCN1CCOCC1)c1cc(-c2cccs2)nc2ccccc12` is 3.9%; for `c1ccc2cc3c(NCCN4CCOCC4)ccnc3cc2c1` it is 63.9% (active).
The value for `COC(=O)c1ccc(/C=N/NC(=O)C(=O)N2CCCCCC2)cc1` was -24.6%; that for `COc1ccccc1/C=N/Nc1nc(C)c(C(C)=O)s1` was -19.2%; that for `Cc1ccc(S(=O)(=O)NC2CCCCCC2)cc1C(N)=O` was -7.28%.
The figure for `CCN(CC(=O)Nc1ccccc1OC)C(=O)Cn1cnc2ccccc2c1=O` is -5.22%; for `O=C1c2ccccc2C(=O)c2c1cccc2N1CCN(Cc2ccccc2)CC1` it is 8.12%; for `NC(=O)c1cc(S(=O)(=O)NCCCc2ccco2)cs1` it is -3.13%.
For the compound `Cc1cc(OCC(=O)N2CCN(c3ncccn3)CC2)ccc1Cl`, the inhibition is -46.1%.
The value for `CN(C)C(=O)CCC(=O)N1CCCCC1C(=O)Nc1ccc(Oc2ccccc2F)cc1` (stereo not drawn) was -34%.
The value for `CN(C)C(=O)c1ccc(NC(=O)c2ccccc2-c2ccccc2)cc1` was -15.1%; that for `COc1cccc(NC(=O)N2C3CCCC2CC(NC(C)=O)C3)c1` (stereo not drawn) was -3.46%.
The value for `CCCCc1nc(SCC(=O)Nc2nnc(C(C)C)s2)n[nH]1` was -16.5%; that for `NS(=O)(=O)c1ccc(CCNc2nc(C(F)(F)F)nc3ccccc23)cc1` was -2.69%.
`Cc1sc2nc(SCCO)n(-c3ccccc3)c(=O)c2c1C`: the inhibition is -17.8%.
The value for `O=C1C(=O)N(CCN2CCOCC2)C(c2cccc(Cl)c2)/C1=C(/O)c1ccc2c(c1)OCO2` (stereo not drawn) was -31.7%.
The figure for `COc1ccc(N2CCN(S(=O)(=O)c3cc(Br)cnc3N)CC2)cc1` is -2.88%; for `CN(C)c1nc(Nc2ccc(Cl)c(Cl)c2)nc(N(C)C)n1` it is -4.12%.
The value for `CN(C)c1cccc(C(=O)N2CCC(n3nccc3NC(=O)C3CCOC3)CC2)c1` (stereo not drawn) was -16.7%; that for `COc1ccccc1N(CC(=O)Nc1ccccc1C(=O)N1CCCC1)S(C)(=O)=O` was -10.3%.
Take `CC(=O)c1cc(CN2CCC(n3nccc3NC(=O)c3ccccc3Cl)CC2)cs1`: the inhibition was -5.43%.
For `Clc1nc(NC2CCCC2)nc(N2CCOCC2)n1`, the inhibition is -6.99%.
The figure for `O=C(c1cc(S(=O)(=O)N2CCOCC2)ccc1Cl)N1CCOCC1` is -0.42%; for `Cc1cc(C)c2c(n1)nn1c(N3CCOCC3)cc(C)nc21` it is -11.1%.
The value for `Cc1c2cnn(CC(=O)NCc3ccccn3)c(=O)c2c(C)n1Cc1ccc(Cl)cc1` was -39%.
The figure for `CCCNC(=O)c1ccc(N2CCC3(CC2)CC(c2ccc(Cl)cc2)=NO3)c([N+](=O)[O-])c1` is -20%.
As for `C#CCOCCOCCOCCNc1nc(N2CCN(C(=O)[C@H](C(C)C)n3cc(CCO)nn3)CC2)nc(N2CCN(C(=O)[C@H]([C@@H](C)CC)n3cc(CCCN=C(N)N)nn3)CC2)n1`, the inhibition is 21.4%.
The value for `COc1ccc(CCNC(=O)CN2C(=O)CCSc3ccccc32)c(OC)c1` was -32%; that for `Cc1ccc(C2CC(c3cccc(NS(C)(=O)=O)c3)=NN2S(C)(=O)=O)cc1` (stereo not drawn) was -20.2%; that for `COc1ccc(C(=O)COC(=O)Cn2cnc3c2c(=O)n(C)c(=O)n3C)c(OC)c1` was -23%.
The figure for `O=C(N/N=C/c1cccc(Br)c1)c1ccc(N2CCCC2=O)cc1` is -27.4%.
The figure for `CCC1OC(c2ccc([N+](=O)[O-])cc2)=Nc2ccccc21` (stereo not drawn) is 0.06%.
Consider `C#CCOCCOCCOCCNc1nc(N2CCN(C(=O)[C@H](CCC(=O)O)n3cc(C(N)CO)nn3)CC2)nc(N2CCN(C(=O)[C@H](Cc3ccc(O)cc3)n3cc(C(N)[C@H](C)CC)nn3)CC2)n1` (stereo partly drawn), for which the inhibition is 6.75%.
With `O=C(Nc1ccc([N+](=O)[O-])cc1)OCCc1ccccn1`, the inhibition was 5.74%.
For `OCCNc1nc(Nc2ccc(Cl)c(Cl)c2)nc2ccccc12`, the inhibition was 40.6% (active).
With `COc1ccc(NC(=O)CCS(=O)(=O)c2cc3c(cc2Cl)NC(=O)CO3)cc1OC`, the inhibition is -5.06%.
In the case of `NC(=O)C1CC(=O)N(c2ccc(OCC(=O)NCc3ccccc3)cc2)C1` (stereo not drawn), the inhibition was -4.26%.
For the compound `O=C(N/N=C/c1ccc(OCC2COCCO2)cc1)c1ccc(Br)cc1` (stereo not drawn), the inhibition is -19.9%.
The figure for `Cc1ccc(C(C)C)c(OCCSc2nc3ccccc3n2CC(=O)O)c1` is -11.6%; for `O=C(Nc1ccc(C(=O)N2CCCCC2)cc1)c1cccc([N+](=O)[O-])c1` it is -20.2%.
